The structures appear in SMILES notation. Compounds without any hit were thinned out: in the full panel of roughly 83,000, 20% have a hit.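 96-well plates, one dose, 48 hours. Percent growth reported; active if below 10.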 Values without a mark were called inactive. Active and inactive are the calls of the source.

The experiment relates to HL-60(TB) leukemia. The experiment in a line: NCI-60 one-dose screen, 48 h (100 = growth as untreated, 0 = no growth, -100 = all killed). Particulars: 10 µM unless noted.
In the case of `COc1ccc(CN2c3ccccc3Sc3ccccc32)c(C(F)(F)F)c1`, the growth was 23.7%. As for `CCOC(=O)C/C(C)=N\O`, the figure is 94.5%; as for `COc1ccc(S(=O)(=O)N(C(C)=O)c2ccccc2/C=C/c2cc[n+]([O-])cc2)cc1`, -27.6% (active).

These data come from PubChem BioAssay (NCI).
